# rCAG RNA binder: binds r(CAG) RNA repeats; r(CAG) RNA repeat, TO-PRO-1 dye displacement fluorescence; inhibition, % at 3 µM; actives 1.3% (n = 370,000); AID 651821;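 active = inhibition above the plate cutoff, the mean of all test compounds on that plate plus 3 SD, cut at about 35% in these data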;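 note: 0% = DMSO alone and 100% = 100 µM mitoxantrone as full dye displacement; higher means more dye released from RNA so lower well fluorescence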
# ADAM17 inh: inhibitors of human ADAM17. AID 720648. actives 0.83% (n = 370,000). recombinant ADAM17, EDANS/DABCYL FRET peptide cleavage. P78536. inhibition, % at 6.95 µM;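 active = inhibition above the mean of compounds lying between control limits plus 3 SD, set per campaign, cut at about 8.5% in these data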;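 note: 0% = DMSO-only wells as the low control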
# ADAM10 inh: inhibitors of human ADAM10; inhibition, % at 7 µM; O14672; recombinant ADAM10, EDANS/DABCYL FRET peptide cleavage, 3 h; actives 0.62% (n = 370,000);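 active = inhibition above a per-campaign cutoff equal to the mean of compounds falling between control-based bounds plus 3 SD, cut at about 20% in these data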;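 note: 0% = DMSO wells while the 100% control is not disclosed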
# proKLK7 act: activates the human kallikrein-7 zymogen; purified proKLK7, EDANS-DABCYL substrate fluorescence; 100% is mature enzyme control, 0% vehicle; P49862; activation, % at 7 µM; AID 652039; actives 0.9% (n = 370,000);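 active = activation above the mean of all tested compounds plus 3 SD, computed per campaign excluding outliers beyond control limits, cut at about 13% in these data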
# GRIN3A LBD mod: NR3A (human) ligand-binding domain modulation | NR3A LBD differential scanning fluorimetry, Tm shift; 0% = protein alone, 100% = glycine-bound protein | Tm shift relative to glycine control, % at 25 µM | actives 2.5% (n = 340,000) | AID 1259313;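 active = melting temperature shift of at least 10% of the positive control shift, at one fixed dose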
# AHR act: activates the human aryl hydrocarbon receptor | P35869 | AHR-responsive luciferase reporter cells, luminescence | activation, % at 5 µM | actives 2.5% (n = 320,000) | AID 2796; in the data active = activation above about 47%;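 note: 0% = vehicle wells and 100% = reference agonist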
# Target sequence (P35869 whole entry, looked up): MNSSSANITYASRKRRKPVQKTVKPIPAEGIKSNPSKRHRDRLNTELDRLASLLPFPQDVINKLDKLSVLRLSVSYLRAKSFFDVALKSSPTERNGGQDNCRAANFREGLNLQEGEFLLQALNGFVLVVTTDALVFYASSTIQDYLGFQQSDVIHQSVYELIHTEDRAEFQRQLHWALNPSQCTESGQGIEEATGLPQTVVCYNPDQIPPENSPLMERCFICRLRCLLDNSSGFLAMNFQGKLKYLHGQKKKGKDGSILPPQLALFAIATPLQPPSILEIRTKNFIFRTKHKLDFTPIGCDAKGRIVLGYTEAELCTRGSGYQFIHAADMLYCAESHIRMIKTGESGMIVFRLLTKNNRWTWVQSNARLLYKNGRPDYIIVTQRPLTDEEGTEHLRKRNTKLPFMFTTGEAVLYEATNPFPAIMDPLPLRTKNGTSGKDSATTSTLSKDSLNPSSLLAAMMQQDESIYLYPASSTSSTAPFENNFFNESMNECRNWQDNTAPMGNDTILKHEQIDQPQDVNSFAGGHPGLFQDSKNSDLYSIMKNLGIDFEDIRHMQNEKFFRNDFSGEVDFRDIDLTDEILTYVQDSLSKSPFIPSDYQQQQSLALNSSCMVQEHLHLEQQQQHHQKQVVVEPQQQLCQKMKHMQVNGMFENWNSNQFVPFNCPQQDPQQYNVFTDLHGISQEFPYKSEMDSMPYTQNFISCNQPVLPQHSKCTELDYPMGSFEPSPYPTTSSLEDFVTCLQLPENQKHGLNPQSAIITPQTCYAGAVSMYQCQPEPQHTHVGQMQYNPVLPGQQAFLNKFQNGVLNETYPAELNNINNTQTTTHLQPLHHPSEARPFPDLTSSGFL
# * = called active by the depositor; i = inactive; . = no result given. Rows were chosen to be rich in hits. Some 7% of all compounds tested hit in one or more screens of this group.
SMILES,rCAG RNA binder,ADAM17 inh,ADAM10 inh,proKLK7 act,GRIN3A LBD mod,AHR act
CCN1CCN(Cc2c(O)ccc3c2O/C(=C\C=C\c2ccccc2)C3=O)CC1,-8,-17,-55,5,-7,-4
Cc1c(Cc2ccc3c(c2)OCO3)sc(NC(=O)C2CC2)c1C(N)=O,-3,-2,-1,0,0,0
Cc1nn(C)c(C(=O)NC(=S)Nc2ccccc2O)c1Cl,7,5,4,1,-9,54*
CCOc1ccc(NC(=S)N(CCOC)C2CCN(C(C)C)CC2)cc1,-5,-1,-6,0,10*,2
Cc1[nH]nc2nc(SCC(=O)NC3CCCCC3)n(-c3ccc(Br)cc3)c(=N)c12,4,-8,2,0,4,3
COc1ccc(-c2sc3cc4c(cc3c2C#CC2(N)CCCCC2)OCO4)cc1,12,-21,-60,-3,-5,66*
COc1ccc(-c2ccc(SCC(=O)NCc3ccco3)nn2)cc1OC,0,-3,-8,0,0,9
COc1cc(/C=C2/CC/C(=C/c3ccc(O)c(OC)c3)C2=O)ccc1O,26,4,10,0,14*,-2
Cc1ccccc1S(=O)(=O)N1CCCc2nc(-c3ccccc3)ccc21,0,0,4,1,.,.
CCN1C(=O)C(CC(=O)Nc2ccc(F)cc2)N(Cc2ccco2)C1=S (stereo not drawn),3,-7,-7,0,-1,4
OC[C@@H]1[C@@H](c2ccc(F)cc2)C(c2cccc(Cl)c2)=NN1c1ccccc1,8,i,i,-169,27*,.
COC(=O)[C@]12C[C@H](CC(=O)N3CCOCC3)C(=O)N(Cc3ccco3)C1=C[C@H](C1CCCC1)O[C@@H]2C,-1,-8,0,0,.,.
Cc1nc(CNS(=O)(=O)c2cccc(F)c2)cs1,2,-2,8,0,-10,1
N#Cc1c(-c2ccco2)nc(SCc2ccc(F)cc2)[nH]c1=O,50*,-5,-1,-1,-30,-1
NC(=O)NC(=O)COC(=O)c1ccccc1Oc1ccccc1,-4,-3,-3,0,11*,-1
COC(=O)CCN1CCC2CC1c1cc(N3CCCCC3)ccc12 (stereo not drawn),1,2,0,1,.,.
CNS(=O)(=O)c1ccc(NS(=O)(=O)c2ccccc2F)cc1,-1,-2,3,0,0,0
CC(=O)c1cccc(NC(=O)/C=C/c2ccc([N+](=O)[O-])s2)c1,4,0,0,0,10*,.
O=c1c(-c2ccco2)[n+]([O-])c2ccccc2n1OCc1ccccc1,8,-4,-15,-1,4,61*
COc1ccc(C(=O)Nc2ccc3[nH]ncc3c2)cc1,0,-3,-10,0,12*,35
CCN(CC(=O)NCc1ccncc1)S(=O)(=O)c1ccccc1,-1,-4,-4,0,-1,5
Nc1nc2c(ncn2[C@@H]2O[C@H](C(=O)N[C@H](Cc3ccccc3)C(=O)NCc3ccc4c(c3)OCO4)[C@@H](O)[C@H]2O)c(=O)[nH]1,9,-3,-12,0,.,.
Cc1ccc(Cl)cc1NC(=O)OCCN(C)C(=O)Nc1cc(Cl)ccc1C,2,1,-1,0,.,.
Cc1nc(N2CCC(C)CC2)c2c(C)c(C(=O)Nc3cccc(C(F)(F)F)c3)sc2n1,1,0,6,0,12*,1
Cc1oc(-c2cc(F)ccc2F)nc1CN(C)Cc1ccc2nccnc2c1,-5,-3,1,0,-1,2
SMILES,rCAG RNA binder,ADAM17 inh,ADAM10 inh,proKLK7 act,GRIN3A LBD mod,AHR act
Cc1ccc(S(=O)(=O)NNC(=O)c2sc(NS(=O)(=O)c3ccccc3)nc2C)cc1,22,-1,-3,1,0,1
O=C1NN(c2ccccc2)C(=O)C1=Cc1ccccc1O,5,-1,1,2,.,.
Nc1c(Cl)ncnc1N/N=C/c1cccc(O)c1,2,-5,-1,0,24*,6
COC(=O)c1cccc(NC(=S)Nc2ccc(Cl)c(Cl)c2)c1,5,-1,2,0,23*,14
O=C(O)CCc1nc2ccccc2n(CCc2ccccc2)c1=O,4,-43,-123,1,1,-3
O=C(Nc1nccc(-c2cccs2)n1)c1cccs1,0,-2,0,0,-2,48*
c1ccc2c(c1)nc(Nc1ccc3c(c1)OCO3)c1nnnn12,9,1,2,0,-2,120*
O=C(N/N=C/c1cccnc1)c1ccc(NC(=O)c2cccc(Cl)c2)cc1,2,-1,-2,0,12*,3
Cc1ccc(S(=O)(=O)N2[C@@H](c3ccc(F)cc3)C(C(=O)O)=CC[C@H]2c2cccc(Cl)c2)cc1,8,-6,-8,0,-19,3
OC(COCc1ccccc1)CN1CCCC1 (stereo not drawn),1,-3,-1,0,11*,1
CC(C)(C)OC(=O)NCc1cc(F)ccc1/C=C/S(=O)(=O)NCc1ccc(F)cc1,-1,4,14,0,.,.
O=C1NC(=O)C2(Br)Nc3ccc(Br)cc3C(=O)C2N1 (stereo not drawn),-1,-2,-6,0,-2,.
CC(C)C[C@H](NC(=O)C1(c2ccccc2)CCN(C(=O)[C@H]2CSCN2C(=O)OC(C)(C)C)CC1)C(=O)O,1,-3,-12,0,14*,-5
C[C@@H]1COc2cc(N3CCSCC3)ccc2S(=O)(=O)N1C,1,-2,-2,0,.,.
CSc1ncc(Cl)c(C(=O)NCc2ccc3c(c2)OCO3)n1,-2,0,-6,0,-10,74*
Cc1ccc(S(=O)(=O)C2CCN(c3nc(-c4cccs4)nc4ccccc34)CC2)cc1,.,-1,0,.,.,.
CCCC(C)n1[nH]c(=O)cc1N (stereo not drawn),-4,-5,-5,0,-1,6
O=C(Nc1ccnc(-c2cccnc2)n1)c1cccs1,-2,-7,-15,0,-2,64*
C=CCOc1c(Br)cc(CNn2c(C)n[nH]c2=S)cc1OC,2,5,19,0,2,48*
Cc1ccc(C(=O)Nc2ccc(OCc3ccccc3)cc2)cc1[N+](=O)[O-],2,-1,-4,0,28*,-4
CC(C(=O)N(C)C)N1c2cccc3cccc(c23)S1(=O)=O (stereo not drawn),-3,-36,-153,8,1,-2
O=C(NC1CCCCC1)c1cc2nc(-c3ccco3)cc(C(F)(F)F)n2n1,.,.,.,.,-1,.
O=C(COC(=O)c1ccco1)Nc1ccc(Br)cc1,1,2,11,0,11*,1

# Screening data (PubChem BioAssay)
